For some assays here: Potency and affinity values are given separately.
Experiments:
Set-up in all cases: scale not given: direction of the effect not stated beside the values
[1] = target: Protein translocase subunit SecA (Escherichia coli (strain K12)) (UniProt P10408); assay: Assay to Identify E. coli SecA ATPase Inhibitors; assay type: functional; settings: 30 µM
[2] = target: T1, Ubiquitin-activating enzyme e1, putative (Leishmania donovani (strain BPK282A1)) (UniProt E9BSI1); assay: Leishmania donovani Ubiquitin Activating Enzyme (LdE1); assay type: functional; settings: 30 µM
T1 sequence (whole entry): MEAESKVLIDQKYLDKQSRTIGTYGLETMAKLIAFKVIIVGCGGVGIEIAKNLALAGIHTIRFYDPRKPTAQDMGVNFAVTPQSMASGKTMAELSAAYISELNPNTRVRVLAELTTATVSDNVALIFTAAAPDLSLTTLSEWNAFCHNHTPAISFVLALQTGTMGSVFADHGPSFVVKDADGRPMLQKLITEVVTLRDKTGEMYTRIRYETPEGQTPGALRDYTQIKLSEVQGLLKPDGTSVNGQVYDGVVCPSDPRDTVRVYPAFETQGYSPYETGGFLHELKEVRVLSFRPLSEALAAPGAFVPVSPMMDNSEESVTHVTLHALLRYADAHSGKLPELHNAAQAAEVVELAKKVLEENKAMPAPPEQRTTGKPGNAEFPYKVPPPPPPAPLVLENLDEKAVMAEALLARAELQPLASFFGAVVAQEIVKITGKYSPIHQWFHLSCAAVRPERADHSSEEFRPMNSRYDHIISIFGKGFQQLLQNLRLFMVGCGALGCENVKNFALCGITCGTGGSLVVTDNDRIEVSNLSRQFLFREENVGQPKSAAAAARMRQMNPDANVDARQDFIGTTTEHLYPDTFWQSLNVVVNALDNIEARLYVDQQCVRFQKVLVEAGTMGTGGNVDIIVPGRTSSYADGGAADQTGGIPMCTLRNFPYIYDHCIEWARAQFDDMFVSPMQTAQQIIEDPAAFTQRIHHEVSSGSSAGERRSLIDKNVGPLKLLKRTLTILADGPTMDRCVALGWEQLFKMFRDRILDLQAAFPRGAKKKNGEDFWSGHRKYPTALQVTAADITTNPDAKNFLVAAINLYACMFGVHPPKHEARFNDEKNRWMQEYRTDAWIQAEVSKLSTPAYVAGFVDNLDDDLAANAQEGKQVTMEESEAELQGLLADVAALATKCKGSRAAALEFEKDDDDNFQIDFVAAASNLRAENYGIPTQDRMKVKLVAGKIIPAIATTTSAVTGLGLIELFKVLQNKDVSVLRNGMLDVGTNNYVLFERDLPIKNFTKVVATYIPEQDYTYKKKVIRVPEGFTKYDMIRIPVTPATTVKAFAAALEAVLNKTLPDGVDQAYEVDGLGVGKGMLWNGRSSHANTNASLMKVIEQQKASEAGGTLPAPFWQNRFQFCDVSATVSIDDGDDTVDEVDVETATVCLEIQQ

[3] = target: AMP-activated protein kinase, AMPK (Homo sapiens) (UniProt P54646+O43741+P54619+Q9UGJ0+Q9Y478+Q13131+Q9UGI9); assay: AMP-dependent Kinase enzyme assay. An in vitro enzyme assay that detects ADP turnover that is directly proportional to AMPK activity. This uses naive AMPK that is activated during the assay with MK-8722; assay type: functional; settings: 30 µM
[4] = target: Sialic acid-binding Ig-like lectin 9 (Homo sapiens) (UniProt Q9Y336); assay: Hs-Siglec9 ALPHAscreen SOP 20170721; settings: 10 µM
Trypanosoma cruzi = assay: Trypanosoma cruzi phosphomannomutase and mannose-1-phosphate guanylyltransferase assay; assay type: functional; settings: 10 µM
[5] = target: T2, Arginase-2, mitochondrial (Homo sapiens) (UniProt P78540); assay: in vitro enzyme assay to detect the production of urea directly proportional to the activity of Arginase II; assay type: functional; settings: 33.3 µM; further: in the data most compounds retested in dose-response had high values
T2 sequence (whole entry): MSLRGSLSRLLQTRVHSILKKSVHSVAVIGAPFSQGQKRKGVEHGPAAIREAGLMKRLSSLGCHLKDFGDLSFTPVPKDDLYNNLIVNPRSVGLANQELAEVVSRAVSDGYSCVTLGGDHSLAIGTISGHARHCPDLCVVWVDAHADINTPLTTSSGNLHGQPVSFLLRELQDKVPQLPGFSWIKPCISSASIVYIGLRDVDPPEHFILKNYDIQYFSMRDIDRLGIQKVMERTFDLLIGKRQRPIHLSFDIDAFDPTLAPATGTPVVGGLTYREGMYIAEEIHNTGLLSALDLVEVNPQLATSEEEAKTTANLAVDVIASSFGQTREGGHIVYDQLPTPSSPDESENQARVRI

[6] = target: T3, Proteasome subunit beta (Trypanosoma cruzi) (UniProt O96673); assay: Trypanosoma cruzi proteasome chymotrypsin-like activity (TcProtChymo) assay.; further: in the data most compounds retested in dose-response had high values; assay type: functional; settings: 9.37 µM
T3 sequence (whole entry): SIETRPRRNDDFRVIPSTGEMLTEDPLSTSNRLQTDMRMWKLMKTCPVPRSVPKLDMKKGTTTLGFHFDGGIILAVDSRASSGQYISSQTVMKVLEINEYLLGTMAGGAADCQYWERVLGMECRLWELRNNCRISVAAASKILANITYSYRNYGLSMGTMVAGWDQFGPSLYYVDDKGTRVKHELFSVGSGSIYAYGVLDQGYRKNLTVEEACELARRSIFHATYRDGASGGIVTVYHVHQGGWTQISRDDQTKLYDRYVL

Homo sapiens = organism: Homo sapiens; assay: To identify inhibition of the IFN signalling (Jak-Stat) pathway via expression of an eGFP reporter gene under the control of an IFN-stimulated response element (ISRE) containing MxA promoter.; assay type: functional; settings: 30 µM
[7] = target: T4, Tyrosyl-tRNA synthetase, putative (Trypanosoma cruzi (strain CL Brener)) (UniProt Q4DSP6); assay: Trypanosoma cruzi tyrosyl tRNA synthetase (TcYRS) _High Tyrosine SOP; assay type: functional; settings: 30 µM; further: in the data most compounds retested in dose-response had high values
T4 sequence (whole entry): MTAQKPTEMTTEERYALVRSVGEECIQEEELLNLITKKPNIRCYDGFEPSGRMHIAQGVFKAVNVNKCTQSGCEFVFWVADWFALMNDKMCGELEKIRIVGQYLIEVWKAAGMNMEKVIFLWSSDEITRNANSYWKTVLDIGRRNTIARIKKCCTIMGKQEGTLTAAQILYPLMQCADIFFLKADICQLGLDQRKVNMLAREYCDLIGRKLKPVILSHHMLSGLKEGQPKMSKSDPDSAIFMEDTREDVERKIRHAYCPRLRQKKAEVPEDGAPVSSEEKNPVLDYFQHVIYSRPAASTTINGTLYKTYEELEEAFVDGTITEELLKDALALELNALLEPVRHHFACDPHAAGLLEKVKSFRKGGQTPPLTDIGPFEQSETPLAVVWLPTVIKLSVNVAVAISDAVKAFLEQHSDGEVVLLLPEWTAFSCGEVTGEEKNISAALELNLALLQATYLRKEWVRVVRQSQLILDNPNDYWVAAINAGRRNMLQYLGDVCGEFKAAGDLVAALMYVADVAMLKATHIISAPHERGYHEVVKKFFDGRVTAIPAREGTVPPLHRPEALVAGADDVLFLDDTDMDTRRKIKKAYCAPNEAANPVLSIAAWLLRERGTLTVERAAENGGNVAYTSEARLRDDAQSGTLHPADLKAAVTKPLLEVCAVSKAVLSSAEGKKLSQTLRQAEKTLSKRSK

[8] = target: T4, Tyrosyl-tRNA synthetase, putative (Trypanosoma cruzi (strain CL Brener)); assay: Trypanosoma cruzi tyrosyl tRNA synthetase (TcYRS) SOP; assay type: functional; settings: 30 µM
[9] = target: Chromo domain-containing protein 1 (Saccharomyces cerevisiae (strain ATCC 204508 / S288c) (Baker's yeast)) (UniProt P32657); assay: ScCHD-1 Enzyme Inhibition Assay; assay type: functional; settings: 30 µM; further: in the data most compounds retested in dose-response had high values
Sequence of Chromo domain-containing protein 1 (Saccharomyces cerevisiae (strain ATCC 204508 / S288c) (Baker's yeast)) (P32657 whole entry, the tested form may be a part): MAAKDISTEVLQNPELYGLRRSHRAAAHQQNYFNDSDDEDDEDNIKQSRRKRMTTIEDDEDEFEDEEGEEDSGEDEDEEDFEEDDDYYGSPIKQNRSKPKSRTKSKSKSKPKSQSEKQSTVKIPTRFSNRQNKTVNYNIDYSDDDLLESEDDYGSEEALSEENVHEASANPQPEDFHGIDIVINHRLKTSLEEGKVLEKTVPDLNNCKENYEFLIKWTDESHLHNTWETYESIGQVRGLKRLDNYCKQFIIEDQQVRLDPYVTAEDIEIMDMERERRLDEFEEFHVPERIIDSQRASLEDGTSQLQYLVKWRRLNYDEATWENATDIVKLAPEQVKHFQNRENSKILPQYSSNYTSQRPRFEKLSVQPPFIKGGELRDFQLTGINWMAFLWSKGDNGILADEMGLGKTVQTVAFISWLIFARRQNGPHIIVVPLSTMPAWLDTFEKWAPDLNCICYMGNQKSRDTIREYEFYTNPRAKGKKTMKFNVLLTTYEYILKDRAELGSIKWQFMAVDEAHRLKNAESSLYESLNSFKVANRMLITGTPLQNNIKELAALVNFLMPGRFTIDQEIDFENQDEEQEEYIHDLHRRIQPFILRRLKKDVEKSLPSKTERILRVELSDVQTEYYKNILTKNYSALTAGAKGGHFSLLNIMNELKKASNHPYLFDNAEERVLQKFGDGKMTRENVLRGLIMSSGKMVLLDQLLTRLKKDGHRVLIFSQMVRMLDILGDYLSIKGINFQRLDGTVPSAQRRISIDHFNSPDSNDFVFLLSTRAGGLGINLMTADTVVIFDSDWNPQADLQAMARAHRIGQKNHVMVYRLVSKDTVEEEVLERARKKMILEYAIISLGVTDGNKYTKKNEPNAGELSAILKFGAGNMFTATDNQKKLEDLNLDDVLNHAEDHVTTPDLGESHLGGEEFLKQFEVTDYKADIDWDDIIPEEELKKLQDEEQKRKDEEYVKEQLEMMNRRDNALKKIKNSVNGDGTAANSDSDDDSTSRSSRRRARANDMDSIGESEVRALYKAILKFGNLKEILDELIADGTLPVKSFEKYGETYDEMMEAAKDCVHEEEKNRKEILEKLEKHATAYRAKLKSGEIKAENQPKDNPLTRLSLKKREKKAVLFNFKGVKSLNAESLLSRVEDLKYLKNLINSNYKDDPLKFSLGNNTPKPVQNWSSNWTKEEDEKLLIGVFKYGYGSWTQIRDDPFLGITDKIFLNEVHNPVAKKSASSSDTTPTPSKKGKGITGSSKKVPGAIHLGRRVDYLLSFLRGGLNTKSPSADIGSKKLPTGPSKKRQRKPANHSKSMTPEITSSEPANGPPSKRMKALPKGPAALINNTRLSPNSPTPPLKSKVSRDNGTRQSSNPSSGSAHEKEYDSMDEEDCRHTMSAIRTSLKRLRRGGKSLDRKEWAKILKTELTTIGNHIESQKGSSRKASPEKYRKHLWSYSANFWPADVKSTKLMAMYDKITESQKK

Sequence of Sialic acid-binding Ig-like lectin 9 (Homo sapiens) (Q9Y336 whole entry): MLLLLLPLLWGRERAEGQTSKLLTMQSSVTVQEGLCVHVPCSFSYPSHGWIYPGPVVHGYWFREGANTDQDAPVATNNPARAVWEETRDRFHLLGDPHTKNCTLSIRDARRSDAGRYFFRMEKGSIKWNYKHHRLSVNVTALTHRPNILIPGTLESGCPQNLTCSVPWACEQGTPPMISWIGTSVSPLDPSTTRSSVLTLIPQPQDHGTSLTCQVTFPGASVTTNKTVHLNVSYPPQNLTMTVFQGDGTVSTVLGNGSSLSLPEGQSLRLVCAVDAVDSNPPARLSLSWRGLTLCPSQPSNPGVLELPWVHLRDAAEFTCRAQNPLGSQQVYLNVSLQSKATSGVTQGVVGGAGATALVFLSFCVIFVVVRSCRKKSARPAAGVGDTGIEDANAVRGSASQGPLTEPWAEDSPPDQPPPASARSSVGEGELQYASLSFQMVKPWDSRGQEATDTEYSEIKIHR
Sequence of Protein translocase subunit SecA (Escherichia coli (strain K12)) (P10408 whole entry): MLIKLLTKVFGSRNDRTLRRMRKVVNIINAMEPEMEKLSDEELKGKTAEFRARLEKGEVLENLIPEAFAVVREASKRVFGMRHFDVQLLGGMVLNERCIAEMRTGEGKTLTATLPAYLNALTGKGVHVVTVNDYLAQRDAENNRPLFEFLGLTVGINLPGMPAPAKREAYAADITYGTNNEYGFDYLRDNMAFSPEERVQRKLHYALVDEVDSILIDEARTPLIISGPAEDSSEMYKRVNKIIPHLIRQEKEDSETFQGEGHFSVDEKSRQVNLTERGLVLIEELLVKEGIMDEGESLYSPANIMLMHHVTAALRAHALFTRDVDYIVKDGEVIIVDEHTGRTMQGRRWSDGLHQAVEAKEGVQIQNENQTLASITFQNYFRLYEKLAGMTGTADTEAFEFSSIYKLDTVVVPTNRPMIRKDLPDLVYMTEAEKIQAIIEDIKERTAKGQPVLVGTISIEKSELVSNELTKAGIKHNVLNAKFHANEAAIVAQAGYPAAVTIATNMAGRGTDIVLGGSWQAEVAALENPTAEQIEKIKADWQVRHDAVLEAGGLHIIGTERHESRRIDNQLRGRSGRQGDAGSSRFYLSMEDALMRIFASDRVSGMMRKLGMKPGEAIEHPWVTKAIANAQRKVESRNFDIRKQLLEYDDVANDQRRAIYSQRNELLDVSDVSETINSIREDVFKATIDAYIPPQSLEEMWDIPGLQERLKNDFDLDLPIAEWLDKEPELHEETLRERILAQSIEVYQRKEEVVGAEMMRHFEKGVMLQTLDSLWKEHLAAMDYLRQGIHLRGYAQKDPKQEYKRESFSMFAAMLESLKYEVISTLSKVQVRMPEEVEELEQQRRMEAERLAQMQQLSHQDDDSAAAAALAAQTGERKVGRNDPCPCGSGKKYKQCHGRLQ

| SMILES | Percent Effect [1] [%] | Percent Effect [2] [%] | Percent Effect [3] [%] | Percent Effect [4] [%] | Percent Effect (Trypanosoma cruzi) [%] | Percent Effect [5] [%] | Percent Effect [6] [%] | Percent Effect (Homo sapiens) [%] | Percent Effect [7] [%] | Percent Effect [8] [%] | Percent Effect [9] [%] |
| --- | --- | --- | --- | --- | --- | --- | --- | --- | --- | --- | --- |
| CN1CC(=O)N(c2ccccc2)CC12CCN(Cc1nccs1)C2 (stereo unspecified) | 3.96 | 5.33 | 4.18 | -3.23 | -6.95 | -56.1 | 13 | -0.957 | 4.17 | 22.5 | -4.64 |
| N#Cc1ccccc1N1CCCN(C(=O)CCn2cccn2)CC1 | -6.4 | 15.2 | 5.53 | 0.749 | 5.19 | -0.76 | 6.8 | 3.94 | 5.42 | 16.5 | -6.74 |
| O=S(=O)(Cc1ccccc1F)NCCCN1CCCCC1 | -5.56 | 2.67 | -0.488 | 18.2 | 1.66 | -1.04 | 3.49 | -24.3 | 1.64 | 1.24 | -4.29 |
| CCCc1n[nH]c(C2CN(CCNS(=O)(=O)CC)CCO2)n1 (stereo unspecified) | -1.25 | 19 | 4.75 | -2.28 | -0.718 | 1.5 | 12.9 | 18.3 | 8.33 | 15.2 | -20.1 |
| Cc1cccc(C(=O)NCc2ccc(S(N)(=O)=O)cc2)n1 | -5.17 | 20.8 | 1.31 | -0.564 | -0.187 | 2.85 | 4.39 | 8.2 | 9.71 | 24.4 | -6.84 |
| Cc1cccc(-c2nc(CN(Cc3cccs3)CC3CCCO3)no2)c1 (stereo unspecified) | -1.96 | -51.9 | 2.38 | -0.778 | 0.103 | 4.95 | 7.72 | 25.8 | -7.29 | -17.7 | -15.2 |
| CN(Cc1ccsc1)C(=O)Nc1cccnc1N1CCCC1 | -9.81 | 7.89 | -31.4 | -9.07 | -7.38 | 0.719 | 2.62 | 6.49 | -1.48 | 3.7 | -2.06 |
| CC(C)c1noc(C(C)N2CCN(CCN3CCCC3=O)CC2)n1 (stereo unspecified) | -5.03 | 5.41 | -10 | 9.09 | -2.17 | 1.6 | -1.62 | 9.64 | 1.48 | 1.24 | 0.594 |
| Cc1ccc(CN(Cc2cccnc2)C2CC(C)(C)NC(C)(C)C2)s1 | -5.72 | 1.35 | 9.33 | -0.663 | -3.36 | -5.8 | 10.1 | 13.4 | 2.15 | -1.3 | -9.11 |
| CCc1nc(C2CCCN(C(=O)c3cnn(CC)c3)C2)no1 (stereo unspecified) | -7.03 | 0 | 3.03 | -1.97 | -5.16 | 1.18 | 5.66 | -8.3 | 1.06 | 5.2 | -2.87 |
| Cc1cnn(CC2CCCCN2Cc2noc(C3CC3)n2)c1 (stereo unspecified) | -2.92 | 5.26 | 2.62 | 2.92 | 0 | 1.53 | 9.86 | 14.8 | 7.35 | 9.76 | -5.92 |
| Cc1ccc(N2CCCN(C(=O)C(C(C)C)n3cncn3)CC2)nn1 (stereo unspecified) | -1.22 | 16.2 | -7.95 | 9.29 | 3.62 | 2.03 | 9.16 | 9.49 | 7.92 | 25.6 | -6.51 |
| O=C(CCNc1ncccn1)NCCOc1ccc2c(c1)CCC2 | -3.51 | 15.8 | -0.433 | -5.56 | -4.39 | -2.52 | 6.68 | 1.31 | 5.42 | 18.5 | -3.74 |
| Cc1noc(NC(=O)c2ccc(Br)cc2)n1 | -5.08 | 26.3 | -4.88 | 4.49 | 6.44 | 1.44 | 16.3 | 70 | 8.37 | 28.4 | -5.14 |
| Cc1nc(CCN(C)C(=O)C2COc3ccccc3C2)no1 (stereo unspecified) | -7.54 | 13 | -6.34 | 19.8 | 8.55 | 5.52 | 16.1 | -0.00401 | 5.38 | 13.6 | -7.23 |
| CCc1c(C(=O)N2CCN(c3ncccn3)CC2)cnn1C(C)(C)C | -1.49 | 21.1 | -5.24 | 0.163 | 0.0934 | 1.44 | 13.3 | 9.72 | 4.43 | 18.5 | -8.38 |

— ChEMBL document CHEMBL3988442, “University of Dundee, Small-Polar-MMV Screening Library” (2021)
